Source: PubChem
Most compounds without a hit are left out; they make up all but 3.4% or so of the library.
GPR151 ag: activators of human GPR151, primary screen, cell-based, PathHunter beta-arrestin, luminescence; G-protein coupled receptor 151 (Homo sapiens), Q8TDV0; PathHunter beta-arrestin GPR151 cells; activation, % at 11.2 µM; 1% of 650,000 active; AID 1508602, 2020; in the data active means activation above about 4.9%;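 further: 0% = median of compound wells and 100% = cells with positive control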
MITF inh: MITF inhibitors, primary screen, biochemical, AlphaScreen, human | AlphaScreen MITF homodimerization, bead proximity signal | inhibition, % at 2.6 µM | 0.91% of 650,000 active; in the data active means inhibition above about 50%;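 further: 0% = vehicle wells with protein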
Target sequence (O75030 whole entry, looked up): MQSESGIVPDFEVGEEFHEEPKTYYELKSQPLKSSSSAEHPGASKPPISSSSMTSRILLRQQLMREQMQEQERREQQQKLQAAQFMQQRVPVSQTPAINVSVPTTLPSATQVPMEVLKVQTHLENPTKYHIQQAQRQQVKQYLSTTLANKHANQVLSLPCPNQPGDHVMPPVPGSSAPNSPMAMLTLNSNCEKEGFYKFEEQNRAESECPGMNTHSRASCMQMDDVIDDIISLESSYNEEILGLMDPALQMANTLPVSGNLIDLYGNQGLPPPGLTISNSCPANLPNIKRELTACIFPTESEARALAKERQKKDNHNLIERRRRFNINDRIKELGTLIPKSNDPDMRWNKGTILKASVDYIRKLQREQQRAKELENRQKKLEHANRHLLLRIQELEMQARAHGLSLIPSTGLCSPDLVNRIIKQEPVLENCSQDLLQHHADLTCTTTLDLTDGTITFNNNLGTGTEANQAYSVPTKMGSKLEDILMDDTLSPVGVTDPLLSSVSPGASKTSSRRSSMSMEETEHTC
TEAD-YAP inh: TEAD-YAP interaction inhibition, primary screen, TEAD-YAP interaction inhibitor project, luminescence, HEK-TIYL cells. TEAD-Gal4/YAP UAS-luciferase luminescence. inhibition, % at 9.12 µM. 1.4% of 640,000 active. AID 1259422, 2018; in the data active means inhibition above about 32%;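 further: 0% = median of test compound wells and 100% = reference inhibitor wells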
FBW7 act: FBW7 E3 ligase activators, primary screen, biochemical, AlphaScreen, human; AlphaScreen FBW7–phospho-cyclin E peptide binding, activator screen; F-box/WD repeat-containing protein 7 (Homo sapiens), Q969H0; 0.13% of 650,000 active; normalized activity (activation), % at 26.1 µM; in the data active means normalized activity above about 1.9%;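 further: purified mutant Fbw7 with reduced substrate affinity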
MITF confirm: MITF inhibitors, retest of hits, confirmation, biochemical, AlphaScreen, triplicate; AID 1259372, 2018; inhibition, % at 2.6 µM; AlphaScreen MITF homodimerization, biotin/His-MITF beads; 16% of 4,700 active; shares compounds with MITF inh;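 active means inhibition above a cutoff derived from the DMSO control wells, cut at about 28% in these data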;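 further: 0% = MITF dimer wells with DMSO only; inhibitors lower the bead chemiluminescence by keeping MITF from dimerizing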
AS interf ctr: AlphaScreen optical interference compounds, counter-screen for MITF inhibitor project, biochemical, triplicate | shares compounds with MITF inh | LysRS AlphaScreen counterscreen, signal interference | inhibition, % at 2.6 µM | 7.6% of 4,700 active | AID 1259376, 2018;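 active means inhibition above a cutoff derived from the DMSO control wells, cut at about 30% in these data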
Numbers without * were called inactive; nt = no result shown.

SMILES	GPR151 ag	MITF inh	TEAD-YAP inh	FBW7 act	MITF confirm	AS interf ctr
c1ccc(-c2nc(NCCCn3ccnc3)cc(-c3ccncc3)n2)cc1	-1.5	44.5	-4.4	-0.7	nt	nt
O=C(c1ccccc1F)N1CCN(c2ccc(-c3ccccn3)nn2)CC1	-0.4	118.8*	-23.2	-1.5	109.9*	100.6*
Cc1cc(C)n(CCCNCC(O)COCc2cccs2)n1 (stereo not drawn)	1.2	78.9*	10.5	0.1	11.7	13.9
Cc1cccc(C)c1-n1c(SCC(=O)NC2CCCCC2)nc2c(sc(=S)n2-c2c(C)cccc2C)c1=O	2.0	4.5	6.8	-0.9	nt	nt
COc1ccccc1C(=O)Nc1ccc(C2(C#N)CCCC2)cc1	-1.3	64.6*	-42.5	0.3	9.6	6.4
COc1ccccc1C1(O)CC2CCC(C1)N2C(=O)c1cccnc1 (stereo not drawn)	-0.5	73.0*	10.1	0.0	7.8	16.3
CCc1ccccc1NC(=O)c1[nH]c(C)c(C(C)=O)c1C	1.2	11.2	-9.2	0.2	nt	nt
O=C(Nc1nc(-c2ccccc2)cs1)c1ccc(Cl)s1	1.5	-10.0	-27.6	-0.1	nt	nt
C/C(N)=C(/C#N)C(=O)CSc1nc(-c2ccccc2)cn1N	0.5	-5.6	-21.0	0.1	nt	nt
CCOc1cc(C#N)c(NC(=O)c2cc([N+](=O)[O-])ccc2N2CCOCC2)cc1OCC	-0.5	67.0*	-10.0	0.0	14.7	8.2
CCOc1ccccc1/C=C1\N=C(c2cccs2)OC1=O	-1.0	1.9	-0.2	0.0	nt	nt
Nc1nc(Nc2ccc(-n3ccnc3)cc2)nc2c1ncn2-c1ccsc1	0.9	5.6	23.6	0.0	nt	nt
O=C(Nc1cc(Cl)cc(Cl)c1)c1ccccn1	-0.4	0.1	-7.3	-0.4	nt	nt
Cc1cc2nccc(NC(=O)c3c(F)cccc3F)n2n1	0.2	-2.1	10.4	-0.1	nt	nt
Nc1nnc(SCc2cc(Cl)ccc2OC(F)F)s1	0.5	-2.2	-10.3	-0.2	nt	nt
CCN(CC(=O)Nc1ccc(NC(C)=O)cc1)CC(=O)Nc1ccc(Cl)c(Cl)c1	-2.0	93.5*	-7.0	-0.3	11.3	13.7
C=CCc1cc(Cl)ccc1OCCCCn1ccnc1	-0.8	68.0*	1.4	-0.1	4.8	12.8
CCCS(=O)(=O)N1CCN(Cc2ccc(OC)c(OC)c2OC)CC1	-0.2	52.0*	-1.0	0.0	7.0	7.3
Cc1cc(-c2cnc(C)nc2C2CCCN(Cc3ccncc3)C2)on1 (stereo not drawn)	0.3	35.8	-12.7	-0.2	nt	nt
Cc1ccc(Br)c(NS(=O)(=O)c2cccc(C(=O)O)c2)c1	0.3	8.9	3.3	0.6	nt	nt
CCOc1ccccc1N1CCN(C(=O)C2CCN(Cc3cccs3)CC2)CC1	0.7	50.7*	3.0	-0.2	11.0	17.3
O=c1nc(SCc2c(F)cccc2Cl)c2c(n1Cc1ccccn1)CCC2	-1.3	5.4	-12.0	-0.1	nt	nt
CCC(C)N1CCN(C(=O)c2cc(OC)c(OC)c(OC)c2)CC1 (stereo not drawn)	-0.7	51.4*	-3.9	0.0	-8.9	-0.3
O=C1CCCN1c1cccc(NS(=O)(=O)c2cccc3ccccc23)c1	3.0	50.7*	0.4	0.5	6.2	-1.0
CN(C)CCN(C)Cc1ccccc1[N+](=O)[O-]	-1.0	76.1*	-2.1	-0.1	10.3	17.1
O=C(N/N=C\c1cccc(Cl)c1)c1n[nH]c2c1CCCC2	1.2	16.2	25.3	0.1	nt	nt
CCOC(=O)c1c(NC(=O)/C(C#N)=C/c2ccco2)sc2c1CCCC2	0.4	11.4	11.9	1.5	nt	nt
C=CCn1c(SCC(=O)O)nc2sc(C)c(C)c2c1=O	-0.9	81.0*	0.2	0.0	4.0	23.3
CCN(CC)CC(O)CN1CCN(C(=O)c2ccccc2)CC1 (stereo not drawn)	-1.6	52.0*	-5.6	-0.2	11.0	10.4
